Records with an inconclusive call do not appear. Activity calls are given as the source filed them. Calls come from the whole dose curve; tested in HEK293 reporter line.
Experiments:
[1] = qHTS for Inhibitors of the Functional Ribonucleoprotein Complex (vRNP) of Lassa (LASV) Arenavirus: LASV Primary Screen - GLuc reporter signal (AID 1347082); note: nearly all actives have a fitted effect of over 60% in size
[2] = qHTS for Inhibitors of the Functional Ribonucleoprotein Complex (vRNP) of Lassa (LASV) Arenavirus: Viability assay - alamar blue signal for LASV Primary Screen (AID 1347083); note: nearly all actives have a fitted effect of over 80% in size
[3] = qHTS for Inhibitors of the Functional Ribonucleoprotein Complex (vRNP) of Lymphocytic Choriomeningitis Arenaviruses (LCMV): Viability assay - alamar blue signal for LCMV Primary Screen (AID 1347085); note: nearly all actives have a fitted effect of over 80% in size

Measured: Potency
Note: series mostly up to about 57 µM.

NC(=O)c1cccnc1
inactive: [1] | [2] | [3]

CC(C)(C)NC[C@H](O)COc1nsnc1N1CCOCC1
inactive: [1] | [2] | [3]

CC1(COc2ccc(CC3SC(=O)NC3=O)cc2)CCCCC1 (configuration not stated)
inactive: [1] | [2] | [3]

Nc1nc(-c2ccccc2)c(Br)c(=O)[nH]1
inactive: [1] | [2] | [3]

CC(=O)Nc1ccc(/C=N/NC(N)=S)cc1
inactive: [1] | [2] | [3]

OC[C@H]1O[C@H](O[C@]2(CCl)O[C@H](CCl)[C@@H](O)[C@@H]2O)[C@H](O)[C@@H](O)[C@H]1Cl
inactive: [1] | [2] | [3]

COc1cc(C(=O)N2CCOCC2)cc(OC)c1OC
inactive: [1] | [2] | [3]

O=[N+]([O-])c1ccc(/C=N\O)o1
inactive: [1] | [2] | [3]

NC(=O)CC[C@@H]1NC(=O)[C@H](Cc2ccccc2)NC(=O)[C@H](Cc2ccc(O)cc2)NC(=O)CCSSC[C@@H](C(=O)N2CCC[C@H]2C(=O)N[C@@H](CCCN=C(N)N)C(=O)NCC(N)=O)NC(=O)[C@H](CC(N)=O)NC1=O
inactive: [1] | [2] | [3]

COc1nccnc1NS(=O)(=O)c1ccc(N)cc1
inactive: [1] | [2] | [3]

COc1ccc(C(=O)c2ccccc2)c(O)c1
inactive: [1] | [2] | [3]

Cc1nc(-c2ccc(Cl)cc2)oc1COC(C)(C)C(=O)O
inactive: [1] | [2] | [3]

OCc1ccc(Cl)cc1Cl
inactive: [1] | [2] | [3]

CC(=O)O[C@]1(C(C)=O)CC[C@H]2[C@@H]3C[C@H](C)C4=CC(=O)CC[C@]4(C)[C@H]3CC[C@@]21C
inactive: [1] | [2] | [3]

Cc1c(C(=O)NCCO)[n+](=O)c2ccccc2n1[O-]
inactive: [1] | [2] | [3]

Cc1nc2ccccn2c(=O)c1CCN1CCC(C(=O)c2ccc(F)cc2)CC1
inactive: [1] | [2] | [3]

O=C(OCc1ccccc1)c1ccccc1
inactive: [1] | [2] | [3]

CC(C)OC(=O)OCOP(=O)(CO[C@H](C)Cn1cnc2c(N)ncnc21)OCOC(=O)OC(C)C
inactive: [1] | [2] | [3]

CCCCCC=CCC=CCCCCCCCC(=O)OCC
inactive: [1] | [2] | [3]

CC(C)(CO)[C@@H](O)C(=O)NCCCO
inactive: [1] | [2] | [3]

CC(CCc1ccc(O)cc1)NCCc1ccc(O)c(O)c1 (configuration not stated)
inactive: [1] | [2] | [3]

CC(C)NNC(=O)c1ccncc1
inactive: [1] | [2] | [3]

CCN(CC)CCNC(=O)c1cc(S(C)(=O)=O)ccc1OC
inactive: [1] | [2] | [3]

CC(=O)Nc1ccc(S(=O)(=O)Nc2cc(C)on2)cc1
inactive: [1] | [2] | [3]

CC(C)Cc1ccc(CC(=O)O)cc1
inactive: [1] | [2] | [3]

O=C(O)c1ccccc1OP(=O)(O)O
inactive: [1] | [2] | [3]

CCN(CC)S(=O)(=O)c1ccc(C(=O)O)cc1
inactive: [1] | [2] | [3]

CCCCCCn1c(=O)c2c(ncn2C)n(C)c1=O
inactive: [1] | [2] | [3]

C#CCN[C@@H]1CCc2ccccc21
inactive: [1] | [2] | [3]

N#CCC(=O)NN
inactive: [1] | [2] | [3]

CCCCCCCC/C=C\CCCCCCCC(=O)NCc1ccc(O)c(OC)c1
inactive: [1] | [2] | [3]

CC=CC1=C(C(=O)O)N2C(=O)[C@H](NC(=O)[C@H](N)c3ccc(O)cc3)[C@@H]2SC1
inactive: [1] | [2] | [3]

CC(C)(C)c1cc(C=O)cc(C(C)(C)C)c1O
inactive: [1] | [2] | [3]

NC(=O)NC1N=C([O][Al])NC1=O (configuration not stated)
inactive: [1] | [2] | [3]

O=C1OC2(c3ccccc31)c1cc(Br)c(O)c(Br)c1Oc1c2cc(Br)c(O)c1Br
inactive: [1] | [2] | [3]

Cc1scc2c1N(C(=O)CN1CCN(C)CC1)c1ccccc1NC2=O
inactive: [1] | [2] | [3]

COc1ccc2c(c1)c(CC(=O)OC/C=C(\C)CC/C=C(\C)CCC=C(C)C)c(C)n2C(=O)c1ccc(Cl)cc1
inactive: [1] | [2] | [3]

CN/C(=C\[N+](=O)[O-])NCCSCc1csc(CN(C)C)n1
inactive: [1] | [2] | [3]

O=C(CCN1CCC(c2ccccc2)C1)c1ccc2c(c1)OCCO2 (configuration not stated)
inactive: [1] | [2] | [3]
